Results on 34 compounds are retold here after the supplement of paper PMC8975748.

Molecules are shown by their SMILES. Where a name gives a salt, the structure may show the parent alone.

For this experiment, the system named is Saccharomyces cerevisiae BY4741 SeMeCo community. Description: z-score of subpopulation abundance vs DMSO median, subpopulation auxotrophic for HLM; higher = larger share of this subpopulation than in DMSO controls. To be noted: 10 µM; 24 h; SM minimal medium; subpopulation (auxotrophy): HLM. The protocol:
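Fluorescent four-plasmid SeMeCo (self-establishing metabolically cooperating S. cerevisiae BY4741 community; plasmids pH-mRuby2, pL-mWasabi, pU-eCFP, pM-TagRFP657) was grown 24 h in minimal SM medium with each Selleck FDA-approved drug at 10 µM in 384-well plates. Cells were fixed and imaged by high-content confocal microscopy. For each auxotrophic subpopulation (and the prototroph), a z-score gives the deviation from the DMSO vehicle-control population median.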
`CN(C)C(=O)Oc1cccc([N+](C)(C)C)c1` [Neostigmine Bromide]: the “z-score of subpopulation abundance” value is -0.52.

For the compound `Cn1cc(C2=C(c3cn(C4CCN(Cc5ccccn5)CC4)c4ccccc34)C(=O)NC2=O)c2ccccc21`, the “z-score of subpopulation abundance” value is -1.27. With `CN1C(=O)COc2c(C(=O)NC3CN4CCC3CC4)cc(Cl)cc21` (centres undefined) [Azasetron HCl], the “z-score of subpopulation abundance” value stood at 1.29. With `Oc1cc(Cl)ccc1Oc1ccc(Cl)cc1Cl` [Triclosan] the figure was 1.15. `COC(=O)C1=CCCN(C)C1` [Arecoline HBr]: the “z-score of subpopulation abundance” value was determined as 0.28. In the case of `CN(C)[C@@H]1C(=O)C(C(N)=O)=C(O)[C@@]2(O)C(=O)C3=C(O)c4c(O)ccc(Cl)c4[C@@](C)(O)[C@H]3C[C@@H]12` [Chlortetracycline HCl], the “z-score of subpopulation abundance” value is -0.55.

Take `O=c1cccc2n1C[C@@H]1CNC[C@H]2C1` [Cytisine]: the “z-score of subpopulation abundance” value is -0.15. With `COc1ccc(C(CN(C)C)C2(O)CCCCC2)cc1` (centres undefined) [Venlafaxine] the figure was -0.65. Regarding `Oc1cccc2cccnc12` [8-Hydroxyquinoline], the “z-score of subpopulation abundance” value was -0.08. In the case of `CC[N+](C)(CC)CCOC(=O)C(O)(c1ccccc1)c1ccccc1` [Methylbenactyzine Bromide], the “z-score of subpopulation abundance” value was -1.19. With `CC(C)N(CCC(C(N)=O)(c1ccccc1)c1ccccn1)C(C)C` (centres undefined) [Disopyramide] the figure was 0.67; with `N#Cc1nn(-c2c(Cl)cc(C(F)(F)F)cc2Cl)c(N)c1[S+]([O-])C(F)(F)F` (centres undefined) [Fipronil], 0. With `O=C(O[C@H]1C[C@H]2CC[C@@H](C1)[N+]21CCCC1)C(O)(c1ccccc1)c1ccccc1` [Trospium chloride] the figure was 0.01; with `CN(C)[C@@H]1C(=O)C(C(N)=O)=C(O)[C@@]2(O)C(=O)C3=C(O)c4c(O)cccc4[C@@](C)(O)[C@H]3C[C@@H]12` [Tetracycline HCl], -0.42; with `C=C[C@H]1CN2CC[C@H]1C[C@H]2[C@H](O)c1ccnc2ccccc12` [Cinchonidine], -0.4. Then `CN1[C@@H]2CC[C@H]1C[C@@H](OC(=O)[C@H](CO)c1ccccc1)C2` [Hyoscyamine], with 0.11; and `CCC1=C[C@H]2CN3CCc4c([nH]c5ccccc45)[C@](C(=O)OC)(C2)[C@H]13` [Catharanthine], with -0.68; and `NCC(O)c1ccc(O)cc1` (racemic) [(+,-)-Octopamine HCl], with -0.75. `C=C(C)[C@H]1Cc2c(ccc3c2O[C@@H]2COc4cc(OC)c(OC)cc4[C@@H]2C3=O)O1` [Rotenone (Barbasco)]: the “z-score of subpopulation abundance” value was determined as 0.69. Then `Cc1cc(C(C#N)c2ccc(Cl)cc2)c(Cl)cc1NC(=O)c1cc(I)cc(I)c1O` (centres undefined) [Closantel], with -0.4; and `CC(C)(O)C(Cl)(Cl)Cl` [Chlorobutanol], with -0.04; and `C=CCN1C[C@H](C(=O)N(CCCN(C)C)C(=O)NCC)C[C@@H]2c3cccc4[nH]cc(c34)C[C@H]21` [Cabergoline], with -0.2. In the case of `CC[C@@H](C(N)=O)N1CCCC1=O` [Levetiracetam], the “z-score of subpopulation abundance” value is 0.21. Then `C[N+]1(C)[C@@H]2C[C@@H](OC(=O)[C@H](CO)c3ccccc3)C[C@H]1[C@@H]1O[C@@H]12` [Methscopolamine], with 0.13; and `N[C@@H]1C[C@H]1c1ccccc1` [Tranylcypromine (2-PCPA) HCl], with 0.39; and `CCN1CC2(OC(=O)c3ccccc3NC(C)=O)CCC(OC)C34C1C(CC23)C1(O)CC(OC)C2CC4C1(O)C2OC` (centres undefined) [Lappaconitine], with -0.42.

Regarding `CCCCCCCCCCCCCCCC[n+]1ccccc1` [Cetylpyridinium Chloride], the “z-score of subpopulation abundance” value was found to be 67.8. Then `C#C[C@]1(O)C=C[C@H]2[C@@H]3CCC4=CC(=O)CC[C@@H]4[C@H]3CC[C@@]21CC` [Gestodene], with -0.9; and `C=CN1CCCC1=O.II` [Povidone iodine], with 0.98; and `CC1(C)SC2C(N)C(=O)N2C1C(=O)O` (centres undefined) [6-Aminopenicillanic acid], with -0.43. Take `CN(C)C(=O)Oc1ccc[n+](C)c1` [Pyridostigmine Bromide]: the “z-score of subpopulation abundance” value came out at 0.28. For `CN1[C@@H]2C[C@@H](OC(=O)[C@H](CO)c3ccccc3)C[C@H]1[C@@H]1O[C@@H]12` [Scopolamine HBr trihydrate], the “z-score of subpopulation abundance” value is -0.8.

Turning to `CC(=O)OCC1=C(C(=O)O)N2C(=O)C(N)C2SC1` (centres undefined) [7-Aminocephalosporanic acid], the “z-score of subpopulation abundance” value was -0.1.

For the compound `NCCc1c[nH]c2ccc(O)cc12` [Serotonin HCl], the “z-score of subpopulation abundance” value is -0.77.
